ALDH1A1 block – blocks purified human ALDH1A1 activity. P00352. Purified ALDH1A1, NADH fluorescence, propionaldehyde substrate. Potency, µM (series often up to 75.3 µM), inactives show top-dose activity, negative = inhibition, actives largely listed as inhibitors. 220,000 compounds, 7.3% hits. AID 1030; active = well fitted inhibition curve with a large enough effect, not every such curve was filed as active; inconclusive = small, poorly fitted or top-dose-only effect, or another doubt; inactive = no such curve, though single readings can be large or run the other way;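 also: potency is read from the fitted curve at half-maximal effect; plate controls were no enzyme wells and a reference inhibitor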
Target sequence (P00352 whole entry, looked up): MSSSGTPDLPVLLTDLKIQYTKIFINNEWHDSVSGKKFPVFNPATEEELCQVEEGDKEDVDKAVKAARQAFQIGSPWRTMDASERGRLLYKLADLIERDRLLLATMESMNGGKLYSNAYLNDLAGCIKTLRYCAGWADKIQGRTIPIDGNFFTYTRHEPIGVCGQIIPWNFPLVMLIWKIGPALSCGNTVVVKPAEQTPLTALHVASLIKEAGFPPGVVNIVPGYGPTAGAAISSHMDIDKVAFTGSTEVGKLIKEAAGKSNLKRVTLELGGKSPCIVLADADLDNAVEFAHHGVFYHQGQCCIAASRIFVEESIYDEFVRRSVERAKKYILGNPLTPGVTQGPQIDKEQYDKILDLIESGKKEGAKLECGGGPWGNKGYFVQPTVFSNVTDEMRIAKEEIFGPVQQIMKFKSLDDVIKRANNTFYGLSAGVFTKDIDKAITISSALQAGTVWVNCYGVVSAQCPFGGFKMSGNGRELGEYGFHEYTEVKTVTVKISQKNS
KDM4E inh – blocks human JMJD2E demethylase activity. 230,000 compounds, 1.6% hits. Potency, µM (doses to about 57.1 µM), for the others: at the top dose activity change, negative = inhibition, usual class: inhibitors. B2RXH2. JMJD2E catalytic domain, FDH-coupled NADH fluorescence (FDH is formaldehyde dehydrogenase). AID 2147; active = well fitted inhibition curve with a large enough effect, not every such curve was filed as active; inconclusive = small, poorly fitted or top-dose-only effect, or another doubt; inactive = no such curve, though single readings can be large or run the other way;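 also: potency is read from the fitted curve at half-maximal effect; 0% = wells with enzyme and -100% = buffer wells without enzyme; nearly all actives have a fitted effect of over 50% in size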
RGS12 GoLoco inh – blocks human Gai1 binding to RGS12 GoLoco peptide, red readout; Gai1:RGS12 GoLoco peptide FP, rhodamine, 10 min; 230,000 compounds, 0.44% hits; Potency, µM (series often up to 61.6 µM), for the others: at the highest dose activity, negative = inhibition, hits mostly inhibitors; active = well fitted inhibition curve with a large enough effect, not every such curve was filed as active; inactive = no such curve, though single readings can be large or run the other way; also: potency is read from the fitted curve at half-maximal effect; nearly all actives have a fitted effect of over 30% in size
Sfp PPTase inh – Sfp phosphopantetheinyl transferase inhibition. Q9F4F7. Biochemical Sfp PPTase activity, qHTS. Potency, µM, for inactives: largest response in the series, negative = inhibition, usual class: inhibitors. 310,000 compounds, 3.5% hits;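 also: the enzyme is Sfp with the accession as filed and its product quenches rhodamine fluorescence; potency is read from the fitted curve at half-maximal effect; 0% = enzyme reaction without inhibitor and -100% = no enzyme wells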
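Sfp 15 nM + cpd, 15 min RT; start w/ rhodamine-CoA 5 uM, BHQ-2-YbbR 12.5 uM (final); 50 mM Hepes pH 7.6, 10 mM MgCl2, 0.01% NP-40, 0.01% BSA; read 525/598 nm at 0 and 30 min.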
NPSR antag – antagonists of human neuropeptide S receptor cAMP signaling; Q6W5P4; CHO-NPSR cells, cAMP TR-FRET, antagonist mode; Potency, µM (doses to about 38.3 µM), inactives show at the highest dose activity change, negative = inhibition, usual class: inhibitors; 220,000 compounds, 1% hits; AID 1461; also: potency is read from the fitted curve at half-maximal effect; nearly all actives have a fitted effect of over 50% in size
FBPA coupling cs – coupling enzyme interference in Giardia aldolase counter-screen; coupling enzyme system counterscreen, AmpLite Red fluorescence; activity change, negative = inhibition, % at 58.2 µM, hits read low; 290,000 compounds, 0.67% hits; AID 2472; in the data active = activity change below about -30%
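First, compound is pin-transferred into glyceraldehyde-3-phosphate coupling-enzyme reagent at 57.5 uM final and held 10 min at RT. Next, substrate, coupling system and AmpLite Red are added. After 20 min RT, fluorescence (525/598 nm) is read.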
* = called active by the depositor; u = inconclusive; x = not tested or not shown; [ ] = remark or other dose. Compounds with a hit are over-represented: about 8.5% of the library has one in this group of screens. Unless noted, calls follow the shape of the dose curve; as a rule, active = well fitted curve in the direction sought with a large enough effect; inconclusive = small, poorly fitted or top-dose-only effect, or another doubt; inactive = no such curve, though single readings can be large; an effect the other way counts as inactive or inconclusive. Unless noted, % is scaled to controls: 0 for no effect and ±100 for the full control effect.

SMILES	ALDH1A1 block	KDM4E inh	RGS12 GoLoco inh	Sfp PPTase inh	NPSR antag	FBPA coupling cs
Cc1cc(C)n(-c2nc(Nc3ccccc3C(F)(F)F)nc(-n3nc(C)cc3C)n2)n1	3%	5%	4%	u	0.32µM*	0
COC(=O)c1ccc(C(=O)OC)c(NC(=O)/C=C/C(=O)O)c1	x	u	-36%	40µM*	16%	5
O=C(c1ccco1)N1N=C(c2cccs2)CC1c1ccc(F)cc1 (stereo not drawn)	20µM*	u	79%	56µM*	-30%[46.1 µM]	0
Cc1ccc(-n2nnnc2SCC(=O)N2CC(=O)Nc3ccccc32)cc1	11µM*	0%	17%	-15%	-12%[46.1 µM]	0
O=C(O)c1cc(-c2ccc(Cl)c(Cl)c2)n(-c2ccc(F)cc2)n1	x	x	x	12%	x	-12
CCOC(=O)Cn1nnnc1CN(Cc1ccc(OC)cc1)Cc1cc2cc(CC)ccc2[nH]c1=O	u	u	-4%	18µM*	u	-24
CCOC(=O)c1ccc(NC(=O)c2nc[nH]c2C(=O)N[C@@H](CC(C)C)C(=O)OCc2ccccc2)cc1	x	-6%	-1%	17%	u	-10
CCCCCN(C(=O)CCC(=O)OCc1ccc(C(C)(C)C)cc1)c1c(N)n(CCCC)c(=O)[nH]c1=O	x	x	x	9%	x	x
O=c1[nH]c(C2CCCN(S(=O)(=O)c3ccc(F)cc3)C2)nc2c1nnn2Cc1ccccc1 (stereo not drawn)	14µM*	5%	4%	-20%	-30%[46.1 µM]	-3
Cn1cc(SCC(=O)N2CCCc3ccccc32)c2ccccc21	10µM*	-1%	3%	-22%	-11%[46.1 µM]	-14
O=C(CN1C(=O)C2CC=CCC2C1=O)NCc1cccs1 (stereo not drawn)	28µM*	-7%	2%	12%	18%	1
O=Cc1s/c(=N\S(=O)(=O)c2ccccc2)n(CCCCl)c1Cl	u	3%	12%	-64%	10µM*	-1
CCC(CO)Nc1nc2ccc(Cl)cc2c2ccccc12 (stereo not drawn)	u	u	-7%	u	36%	-4
C#Cc1ccc([C@H]2C=C(C(=O)Nc3ccccc3)O[C@@H](OCc3ccc(CO)cc3)C2)cc1	x	-4%	1%	-2%	-39%	0
O=C(Nc1ccc(F)cc1)C1CCN(c2nnnn2-c2ccccc2)CC1	14µM*	-6%	-10%	-2%	-7%[46.1 µM]	8
N#C/C(=C/c1ccc(F)cc1)C(N)=S	25µM*	1%	-5%	35µM*	0%	1
COc1cccc(-c2[nH]nc3c2C(c2ccoc2)C(C#N)=C(N)O3)c1 (stereo not drawn)	13µM*	-2%	-5%	-17%	-14%[46.1 µM]	-23
Cc1c(OC(C)C(=O)NCC(O)c2ccccc2)ccc2c3c(c(=O)oc12)CCC3 (stereo not drawn)	x	x	x	10%	x	-1
Cc1c(/C(O)=C2/C(=O)C(=O)N(Cc3cccnc3)C2c2ccccn2)cnn1-c1ccccc1 (stereo not drawn)	u	u	13%	1%	11%	10
CN(CC(=O)N1CCCc2c1c(=O)oc1ccc(O)cc21)Cc1ccccc1	13µM*	u	-2%	-9%	-15%[46.1 µM]	-2
COC(=O)CSc1nc(N)c2c3c(sc2n1)C(c1ccccc1)SC(c1ccccc1)C3 (stereo not drawn)	u	u	41%	40µM*	13µM*	-4
CCOC(=O)c1c(NC(=S)NCCc2ccccc2)sc2c1CC(C(C)C)OC2 (stereo not drawn)	25µM*	-2%	0%	6%	u	-3
COc1ccc(-c2cc(=O)[nH][nH]2)cc1	-2%	u	8%	-11%	-13%[46.1 µM]	-5
COCCn1cnc2c1c(=O)n(CC(=O)Nc1cc(C)on1)c(=O)n2Cc1ccccc1	-4%	6%	-3%	9%	0%[46.1 µM]	0
S=C1NC2=C(CCC/C2=C\c2ccccc2)C(c2ccccc2)N1 (stereo not drawn)	0.63µM*	-12%	12%	22µM*	-4%	2
SMILES	ALDH1A1 block	KDM4E inh	RGS12 GoLoco inh	Sfp PPTase inh	NPSR antag	FBPA coupling cs
CCN(CC)S(=O)(=O)c1cc(NC(=O)COC(=O)c2sc3ccccc3c2Cl)ccc1C	8%	-14%	-7%	30%	-5%	0
Cc1ccc(/C(C#N)=C\c2cn(C)c3ccccc23)cc1	1%	9%	8%	-4%	-19%[46.1 µM]	-4
COc1ccccc1NC(=S)NNC(=O)c1ccncc1	-1%	9%	7%	24%	17%	-1
Oc1c(C(c2ccco2)N2CCN(C(c3ccccc3)c3ccccc3)CC2)sc2ncnn12 (stereo not drawn)	0%	-11%	12%	50µM*	u	-1
O=C(Nc1nccs1)c1ccc(-c2ccc(F)cc2)o1	22µM*	-4%	11%	9%	-26%	0
COc1ccccc1NC(=O)CCN1C(=O)/C(=C/c2cc(OC)c(OC)c(OC)c2)SC1=S	x	x	x	45µM*	x	-3
CS(=O)(=O)N1CCC[C@@]2(CCN(C(=O)Nc3cccc(C#N)c3)C2)C1	7%	x	9%	22%	x	0
Cc1[nH]n(-c2ccccc2)c(=O)c1/C=N/NC(=O)c1ccccc1F	x	x	x	18%	x	1
COC(=O)c1ccc(/C=N/Nc2nc(C)c(C)s2)cc1	u	u	-6%	0%	7%	-5
CN(C)C(=O)/C(C#N)=C\c1cc(Br)c(Sc2ccc(Cl)cc2)o1	-4%	-129%	4%	-23%	-44%	-51*
COc1cc(/C=C(\NC(C)=O)C(=O)NC(C)(C)CC(C)(C)C)ccc1OC(C)=O	5%	-6%	4%	2%	15%	-1
COc1cc(CNCc2ccc(C)cc2)cc(OC)c1OC	x	x	x	-22%	x	0
COc1ccc(NC(=O)/C(C#N)=C/c2ccc(OCc3ccccc3F)cc2)cc1	3%	u	-2%	3%	18%	3
Cc1nn(-c2ccccc2)c2sc(C(=O)N(CC(=O)NC(C)(C)C)Cc3ccco3)cc12	25µM*	u	5%	-10%	u	1
C=CCN1C(=O)/C(=C\c2cccc(OC(=O)c3ccco3)c2)SC1=S	x	x	x	27%	x	0
Cc1nc2sc3c(c2c(=O)[nH]1)CCCC3	1%[13.5 µM]	1%	4%[14.2 µM]	22%	5%[7.67 µM]	1
O=C(CSc1nnnn1-c1cccc2ccccc12)Nc1ccc(N2CCOCC2)c(Cl)c1	1.8µM*	1%	-5%	13%	-18%[46.1 µM]	0
Cc1ccc(C)c(NC(=S)NC(NC(=O)Cc2cccc3ccccc23)C(Cl)(Cl)Cl)c1 (stereo not drawn)	-11%	0%	8%	13%	7.9µM*	2
CS(=O)(=O)Nc1ccc(C(=O)Nc2ccc(S(=O)(=O)N3CCCCC3)cc2)cc1	x	x	x	7%	x	x
CCN1CCN(C(=O)CSc2cc(=O)n(CC)c3ccccc23)CC1	6%	-6%	5%	21%	-11%[46.1 µM]	0
COc1ccc(OC)c(CCNC(=O)c2cccc(NC3=NC4CS(=O)(=O)CC4S3)c2)c1 (stereo not drawn)	x	x	x	12%	x	0
Cc1cccc(N2CCN(C(=O)c3ccc4c(c3)CCN4S(C)(=O)=O)CC2)c1C	x	x	x	-7%	x	x

Source: PubChem (National Center for Advancing Translational Sciences (NCATS))
